12 molecules from PubChem BioAssay (NCATS) can be followed below.

Results filed as inconclusive are left out. Active and inactive are the calls of the source. Unless noted, calls follow the shape of the dose curve; as a rule, active = well fitted curve in the direction sought with a large enough effect; inconclusive = small, poorly fitted or top-dose-only effect, or another doubt; inactive = no such curve, though single readings can be large; an effect the other way counts as inactive or inconclusive.

Assay [1] can be described thus: qHTS profiling for inhibitors of Plasmodium falciparum (DD2) proliferation (AID 743323; call rule not given here). To be noted: lower = more inhibition; at 28.7 µM (top of the series) unless noted. The method in brief:
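Parasite DNA quantified by SYBR Green fluorescence (ex 485, em 535 nm) after saponin/Triton lysis and overnight dark incubation. Cultures: 0.3% parasitemia, 2.5% hematocrit, 72 h, 37 C; data scaled between DMSO and 0.29 uM artemisinin.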
In general terms: qHTS replaces the single test concentration by a dilution series.

Assay [2] in a line: qHTS profiling for inhibitors of Plasmodium falciparum (HB3) proliferation (AID 743324).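 Also: 100% = DMSO vehicle wells and 0% = artemisinin-treated control wells.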 To be noted: Plasmodium falciparum HB3 blood-stage proliferation; at 28.7 µM (top of the series) unless noted. The essentials:
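SYBR Green fluorescence (485 ex/535 em) of lysed cultures, incubated overnight at room temperature in the dark, quantifies parasite DNA. Infected erythrocytes at 0.3% parasitemia and 2.5% hematocrit were exposed 72 h; values normalized to DMSO and 0.29 uM artemisinin controls.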

Assay [3] in a line: qHTS profiling of the MIPE4 collection as inhibitors of Plasmodium falciparum (3D7) proliferation (AID 743344; call rule not given here;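 also: scaled between DMSO vehicle wells and 0.29 µM artemisinin as full inhibition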). To be noted: P. falciparum 3D7 in erythrocytes, SYBR Green DNA fluorescence, 72 h; at 28.5 µM (top of the series) unless noted. The essentials:
(§1)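 Parasite DNA was quantified by SYBR Green I fluorescence (ex 485, em 535 nm) after overnight lysis in saponin/Triton buffer at room temperature. Cultures at 0.3% parasitemia and 2.5% hematocrit were first exposed to compound for 72 h at 37 C; signals were normalised to artemisinin (0.29 uM) and vehicle wells.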

Assay [4] is described as follows: qHTS profiling of the MIPE4 collection as inhibitors of Plasmodium falciparum (DD2) proliferation (Rep 2) (AID 743346; call rule not given here). The note with it: P. falciparum Dd2 in erythrocytes, SYBR Green DNA, 72 h; at 28.5 µM (top of the series) unless noted. The method in brief:
as §1

Assay [5] can be described thus: qHTS profiling of the MIPE4 collection as inhibitors of Plasmodium falciparum (HB3) proliferation (AID 743347; call rule not given here;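 also: plate controls were DMSO vehicle wells for no effect and artemisinin wells for full effect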). The note with it: P. falciparum HB3 in erythrocytes, SYBR Green DNA, 72 h; at 28.5 µM (top of the series) unless noted. The essentials:
as §1

Assay [6] can be described thus: High-throughput drug toxicity screening in the BPDCN cell line Cal-1 (AID 1224825; call rule not given here). To be noted: Cal-1 BPDCN cell viability, qHTS; at 45.8 µM (top of the series) unless noted. The essentials: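 Viability of the BPDCN line Cal-1 is measured as ATP-based luminescence (CellTiter-Glo) following 48 h incubation with compounds. Percent activity uses DMSO-treated wells as 100% and 9.2 uM bortezomib as 0%.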

Assay [7] is described as follows: qHTS assay for measurement of the activity of small molecule inhibitors on Zika virus induced Caspase-3 activity in human iPSC derived neural progenitor cells (hNPCs) (AID 1224857). Also: % of control where 0% means no effect; nearly all actives have a fitted effect of over 65% in size. The method in brief: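 Pretreat hNPCs with compound 1 h; infect ZIKV 2 FFU/cell; 6 h 37 C, 5% CO2; Caspase-Glo 3/7, 30 min RT; luminescence; normalize to no-virus and virus-only wells.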

Assay [8] is described as follows: qHTS assay for measurement of the activity of small molecule inhibitors on Zika virus induced Caspase-3 activity in human astrocytoma cells (AID 1224859).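 Also: plate controls were ZIKV-infected untreated cells for no effect and uninfected cells for full effect.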 The method in brief: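 Human SNB-19 astrocytoma cells in RPMI 1640 with 10% FBS receive compound one hour ahead of Zika virus at 2 FFU/cell. After 6 h infection, caspase-3/7 activity is detected by Caspase-Glo luminescence.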

A short description of assay [9]: qHTS Screen of the MIPE 4.0 Collection Against Ewings Sarcoma (RDES) (AID 1259252). Also: nearly all actives have a fitted effect of over 35% in size. Also: potency is read from the fitted curve at half-maximal effect. The essentials: (§2)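 Measured: ATP luminescence (CellTiter-Glo) 10 min after reagent addition, following 48 h drug treatment. Relative luciferase units converted to percent activity, with no-cell wells as full and DMSO wells as zero inhibition.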
Assay [10] in a line: qHTS Screen of the MIPE 4.0 Collection Against Ewings Sarcoma (TC71) (AID 1259253). Also: nearly all actives have a fitted effect of over 40% in size. Also: potency is read from the fitted curve at half-maximal effect. The essentials: as §2
Assay [11] in a line: Identifying Small Molecule Inhibitors of Pancreatic Cancer Stem Cells (A2780, Spheroid) (AID 1259357).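 Also: spheroids pre-formed over 14 days in stem cell medium on hydrogel; compound exposure lasted 48 h before the ATP luminescence read.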 The note with it: Potency: A2780 spheroid viability. The method in brief:
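Spheroids grown 14 days in stem cell media on hydrogel-coated nonadherent plates; 2D lines seeded directly. Compounds added after 4 h attachment, 48 h at 37C, 5% CO2; CellTiter-Glo luminescence normalized to DMSO (no inhibition) and no-cell wells (full inhibition).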

Assay [12] in a line: Identifying Small Molecule Inhibitors of Pancreatic Cancer Stem Cells (SN12C, Adherent) (AID 1259358).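 Also: cell survival measured after 48 h of compound exposure.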 The essentials:
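After a 4 h attachment period, compounds were pinned into wells and cultures held 48 h under standard incubator conditions. Viability was then measured as CellTiter-Glo luminescence following 10 min at room temperature.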

The nature of assay [13]: qHTS profiling of the MIPE4 collection as inhibitors of Plasmodium falciparum (DD2) proliferation (AID 743345; call rule not given here). To be noted: P. falciparum Dd2 in erythrocytes, SYBR Green DNA, 72 h; at 28.5 µM (top of the series) unless noted. The method in brief: as §1
Assay [14] is described as follows: qHTS Screen of the MIPE 4.0 Collection Against Ewings Sarcoma (EW8) (AID 1259255). Also: nearly all actives have a fitted effect of over 35% in size. Also: potency is read from the fitted curve at half-maximal effect.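 As to viability: 100% = DMSO-treated cells and 0% = medium-only wells without cells.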 The essentials: as §2
Assay [15] in a line: qHTS Screen of the MIPE 4.0 Collection Against Ewings Sarcoma (TC32) (AID 1259256). Also: nearly all actives have a fitted effect of over 45% in size. Also: potency is read from the fitted curve at half-maximal effect. The essentials: as §2

The molecule `Cc1cc2c(cc1C1(c3ccc(C(=O)O)cn3)CC1)C(C)(C)CCC2(C)C` displayed an activity, percent of control in assay [1] of 97.2%. In assay [2], the remaining proliferation (% of control), lower = more inhibition came out at 94.8%. This molecule also registered a parasite growth, % of DMSO control in [3] of 58.3%. In addition, in assay [4], the parasite growth, % of control (lower = inhibition) was found to be 77.6%. Moreover, the growth, % of control in [5] amounted to 78.5%. In addition, the viability (% of control) in assay [6] worked out at 121%. For the same molecule, the Potency result in [7], in assay [8], in assay [9], in assay [10], in [11] and in [12] was “inactive” each time.
Take `CC[C@H](C=C[C@@H](C)[C@H]1CC[C@H]2[C@@H]3CC=C4C[C@@H](O)CC[C@]4(C)[C@@H]3CC[C@]12C)C(C)C`: in assay [13], the parasite growth remaining, % of DMSO control (lower = more inhibition) came to 104% [at 9.64 µM]. The viability (% of control) in assay [6] worked out at 108% [at 23.2 µM]. Moreover, the Potency result in [7], in assay [9], in [10] and in assay [14] was “inactive” in each case.
The molecule `O=[N+]([O-])c1ccc(Nc2ccccc2-c2ccccc2)c2nonc12` showed a parasite growth, % of DMSO control in [3] of 33.4%. In addition, the parasite growth, % of control (lower = inhibition) in assay [4] was determined as 46.7%. For the same molecule, the growth, % of control in [5] amounted to 75.1%. In addition, the viability (% of control) in assay [6] turned out to be 88.7%. The Potency entry in assay [7], in assay [8], in assay [9], in assay [14] and in assay [15] was “inactive” each time.
In the case of `CCOC(=O)N1c2ccc(C(F)(F)F)cc2[C@@H](N(Cc2cc(C(F)(F)F)cc(C(F)(F)F)c2)C(=O)OC)C[C@H]1CC`, the parasite growth, % of DMSO control in [3] amounted to 6.27%. Also, in assay [13], the parasite growth remaining, % of DMSO control (lower = more inhibition) is 7.82%. The molecule further yielded a parasite growth, % of control (lower = inhibition) in assay [4] of 14.4%. This molecule also had a growth, % of control in assay [5] of 3.55%. In addition, in [6], the viability (% of control) is 91.9%. In addition, the Potency entry in [7] and in assay [8] was “inactive” throughout. For the same molecule, the results for the Potency in [9] and in assay [14] were 23.5 µM (active) and 20.9 µM (active), respectively.
With `Cc1cccc(-c2[nH]c(C(C)(C)C)nc2-c2ccc3c(c2)OCO3)n1`, in assay [3], the parasite growth, % of DMSO control was determined as 9.08%. Also, the parasite growth remaining, % of DMSO control (lower = more inhibition) in [13] came to 19.7%. In addition, the parasite growth, % of control (lower = inhibition) in assay [4] was 10.1%. The molecule also came in with a growth, % of control in assay [5] of 8.33%. Further, the viability (% of control) in assay [6] is 17.9%. Besides, the Potency entry in assay [7] and in [8] was “inactive” in each case. Moreover, the Potency in assay [9] is 8.33 µM (active); in assay [15], 10.5 µM (active).
The molecule `NC(N)=Nc1nc(CSCCC(N)=NS(N)(=O)=O)cs1` showed a parasite growth, % of DMSO control in [3] of 74.6%. For the same molecule, the parasite growth remaining, % of DMSO control (lower = more inhibition) in assay [13] was 98.2%. In [4], this molecule registered a parasite growth, % of control (lower = inhibition) of 84.9%. For the same molecule, the growth, % of control in assay [5] worked out at 92.7%. Moreover, in [6], the viability (% of control) was 50.4%. Besides, the Potency entry in assay [7], in assay [8] and in assay [14] was “inactive” each time. The Potency in assay [9] is 11.8 µM (active); in [10], 18.7 µM (active).
`COc1cc2nccc(Oc3ccc(NC(=O)Nc4ccc(F)cc4F)c(F)c3)c2cc1OC` yielded a parasite growth, % of DMSO control in assay [3] of 17.2%. Further, the parasite growth remaining, % of DMSO control (lower = more inhibition) in [13] worked out at 36.3%. This molecule registered a parasite growth, % of control (lower = inhibition) in assay [4] of 46.4%. In assay [5], this molecule gave a growth, % of control of 9.7%. Besides, the viability (% of control) in assay [6] came out at 86.2%. The Potency result in assay [7] and in [8] was “inactive” each time. In addition, the Potency in assay [9] is 14.8 µM (active); in assay [14] it was 16.6 µM (active); in assay [15], 6.62 µM (active).
The molecule `N#CC(c1ccnc(NCCc2cccnc2)n1)c1nc2ccccc2s1` (centres undefined) returned a parasite growth, % of DMSO control in assay [3] of 4.46%. Besides, the parasite growth remaining, % of DMSO control (lower = more inhibition) in assay [13] was 18.6%. The molecule also gave a growth, % of control in [5] of 7.28%. For the same molecule, the viability (% of control) in assay [6] came out at 3.4%. Further, the Potency entry in assay [7] and in assay [8] was “inactive” in each case. Besides, the Potency in [9] was 23.5 µM (active); in [10], 16.6 µM (active); in [14], 14.8 µM (active).
With `CC[C@@H]([C@H](C)O)n1ncn(-c2ccc(N3CCN(c4ccc(OCC5CO[C@@](Cn6cncn6)(c6ccc(F)cc6F)C5)cc4)CC3)cc2)c1=O` (some centres undefined), the parasite growth, % of DMSO control in assay [3] was found to be 6.37%. The parasite growth remaining, % of DMSO control (lower = more inhibition) in assay [13] is 9.01%. Further, the parasite growth, % of control (lower = inhibition) in [4] came out at 20.2%. The molecule further displayed a growth, % of control in assay [5] of 5.52%. Besides, in [6], the viability (% of control) was found to be 108%. Moreover, the Potency entry in [7], in assay [8] and in [10] was “inactive” throughout.
`Cc1ccc(C(=O)N(CCCN)[C@@H](c2oc3cc(Cl)ccc3c(=O)c2Cc2ccccc2)C(C)C)cc1`: the parasite growth, % of DMSO control in assay [3] came to 4.68%. The parasite growth remaining, % of DMSO control (lower = more inhibition) in [13] worked out at 8.7%. For the same molecule, the parasite growth, % of control (lower = inhibition) in assay [4] was 8.99%. Further, the growth, % of control in [5] came out at 5.08%. The Potency result in assay [7], in assay [8], in [9], in assay [14] and in [15] was “inactive” throughout.
As for `O=C(NCCCCN1CCOCC1)c1cc2ccccc2o1`, the parasite growth, % of DMSO control in [3] was 89%. The growth, % of control in assay [5] is 87.4%. In [6], the viability (% of control) was found to be 109%. Further, the Potency result in assay [7], in assay [9], in assay [10] and in assay [15] was “inactive” in each case.
On to `CC(C)CNc1ccnc(NCc2csc(-c3ccccc3)n2)n1`, for which the activity, percent of control in [1] is 6.76%. In addition, the remaining proliferation (% of control), lower = more inhibition in assay [2] was -0.95%. The parasite growth, % of DMSO control in assay [3] stood at 7.23%. Also, in assay [13], the parasite growth remaining, % of DMSO control (lower = more inhibition) is 31.7%. The growth, % of control in assay [5] stood at 10.6%. Moreover, the viability (% of control) in [6] worked out at 5.31%. In addition, the Potency entry in [7] and in assay [8] was “inactive” throughout. The results for the Potency in [10], in [14] and in assay [15] were 9.35 µM (active), 18.7 µM (active) and 14.8 µM (active), respectively.
